Rows were chosen to be rich in hits. Some 17% of all compounds tested hit in one or more screens of this group.
DT40 TDP1 CPT: DT40-hTDP1 cell growth loss with CPT. chicken DT40 Tdp1-/-;hTDP1 cells + 20 nM CPT, ATP luminescence, 48 h. Potency, µM (series often up to 46.2 µM), without a hit: at the top dose activity change, negative = growth inhibition, hits mostly inhibitors. hit rate 12% among 420,000; also: % is scaled to controls: 0 for no effect and ±100 for the full control effect; nearly all actives have a fitted effect of over 55% in size
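Cell growth measured by CellTiter-Glo luminescence after a minimum 48 h, 37 C compound exposure with 20 nM CPT in Tdp1-knockout DT40 cells stably expressing hTDP1, seeded 400/well; qHTS titration format.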
DT40 TDP1 no CPT: qHTS for Inhibitors of human tyrosyl-DNA phosphodiesterase 1 (TDP1): qHTS in cells in absence of CPT; DT40 Tdp1-/- hTDP1 cells, no CPT, ATP luminescence, 48 h; Potency, µM (doses to about 46.2 µM), inactives show top-dose activity change, negative = growth inhibition, most hits filed as inhibitors; hit rate 15% among 420,000; AID 686978, 2013; also: % is scaled to controls: 0 for no effect and ±100 for the full control effect; nearly all actives have a fitted effect of over 55% in size
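DT40 Tdp1-/-;hTDP1 cells, no CPT (DMSO vehicle only), 400 cells/well; compounds pin-transferred; ≥48 hr, 37 °C; CellTiter-Glo 30 min RT dark, luminescence read.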
TGFb inhibitor: blocks TGF-b signaling. HepG2 CAGA-GFP TGF-b/SMAD3 reporter, GFP fluorescence, 18 h; TGF-beta stimulated, 500 pg/mL final. Potency, µM (top dose mostly 46.1 µM), inactives show at the highest dose activity, negative = inhibition, actives largely listed as inhibitors. hit rate 1.2% among 410,000. AID 588855; also: % is scaled to controls: 0 for no effect and ±100 for the full control effect; nearly all actives have a fitted effect of over 65% in size
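First, reporter cells (HEPG2 CAGA-GFP) rested 2 h at 37 degrees C. Next, compounds were pinned in and TGF-beta added to 500 pg/mL final. After 18 h, GFP was imaged per cell and summed per well.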
ATXN viability: cell viability loss in ATXN counter-screen. hit rate 0.49% among 400,000. S2 cells (HEK-293 line with an ATXN2-luciferase reporter) viability, CellTiter-Fluor protease fluorescence, 24 h. AID 651635. Potency, µM (highest dose often 56.7 µM), hits mostly cytotoxic; also: nearly all actives have a fitted effect of over 40% in size
HepG2 viability: HepG2 cytotoxicity, counter-screen for TGF-b inhibitors; hit rate 0.76% among 410,000; Potency, µM (highest dose often 46.1 µM), without a hit: at the highest dose activity change, negative = cytotoxicity, most hits filed as cytotoxic; HepG2 CAGA-GFP viability, ATP luminescence, 18 h
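CellTiter-Glo luminescence gave cytotoxicity after 18 hours at 37 degrees C. The cells were HepG2 CAGA-GFP in 1% FBS DMEM, stimulated with 500 pg/mL TGF-beta after compound addition. %Activity was normalised to no-cell wells (complete cell-killing) and DMSO (no toxicity), and curves were fitted and classified.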
ATXN2 expr inh: ATXN2 expression inhibition; hit rate 0.72% among 360,000; AID 1745845; HEK-293 ATXN2-luciferase reporter, luminescence, 24 h; Potency, µM (series often up to 57 µM), without a hit: top-dose activity change, negative = inhibition, hits mostly inhibitors; also: % is scaled to controls: 0 for no effect and ±100 for the full control effect; nearly all actives have a fitted effect of over 55% in size
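qHTS (up to 57 uM final) was run with 24 h compound exposure of reporter cells at 37 °C. Each well was multiplexed: SteadyGlo luminescence measured ATXN2-luciferase expression after a fluorogenic Gly-Phe-AFC viability readout (25 uM final).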
* = called active by the depositor; i = inactive; ? = inconclusive; · = no result given; [ ] = dose if it differs, or a comment. Calls follow the shape of the dose curve; as a rule, active = well fitted curve in the direction sought with a large enough effect; inconclusive = small, poorly fitted or top-dose-only effect, or another doubt; inactive = no such curve, though single readings can be large; an effect the other way counts as inactive or inconclusive. Potency is read from the fitted curve at half-maximal effect.

SMILES	DT40 TDP1 CPT	DT40 TDP1 no CPT	TGFb inhibitor	ATXN viability	HepG2 viability	ATXN2 expr inh
COc1ccc(C(=O)OCC2CC(c3ccccc3)=NO2)cc1OC (stereo not given)	23µM*	?	-27%	i	-10%	-1%
O=C(COc1ccc(S(=O)(=O)N2CCOCC2)cc1)Nc1ccc(Br)cc1	?	?	-10%	?	-14%	·
COc1cccc(OCc2cc(C(=O)N3CCN(C4CCCC4)CC3)no2)c1	-7%	-12%	-12%	i	33%	-2%
COc1ccc(C2=NN(CC(=O)NCCCN(C)c3ccccc3)C(=O)CC2)cc1	?	15µM*	-23%	·	0%	·
Cc1ccc(S(=O)(=O)CCC(=O)c2cccc([N+](=O)[O-])c2)cc1	2.1µM*	2.6µM*	11µM*	?	-67%	?
CCOc1ccc(N(CC(=O)Nc2ccccc2Cl)S(C)(=O)=O)cc1	18µM*	26µM*	-13%	?	-6%	·
Cc1cccc(N2CCN(C(=O)CCS(=O)(=O)c3ccc4c(c3)CC(=O)N4C)CC2C)c1 (stereo not given)	16µM*	?	-12%	i	-1%	-1%
CC(C)(C)OC(=O)NCc1ccc(NC(=O)c2nc[nH]c2C(=O)Nc2cc(Br)ccc2F)cc1	10µM*	13µM*	-8%	?	4%	2%
CCOC(=O)c1oc2ccc(S(=O)(=O)n3nc(-c4ccc(C)cc4)cc3N)cc2c1C	12µM*	16µM*	?	i	-36%	1%
CCNC(=O)C1CCCN(C(=O)Cc2cccs2)CC1 (stereo not given)	13%	-2%	-16%	i	1%	-4%
CCOc1cc(C(=O)OCc2cc(=O)n3nc(C4CC4)sc3n2)cc(OCC)c1OCC	?	21µM*	-7%	i	2%	5%
CCCC(=O)NC(c1ccccc1)c1c(O)ccc2ccccc12 (stereo not given)	?	8.2µM*	?	i	-7%	·
COc1cccc(CNS(=O)(=O)c2cc(Br)ccc2Br)c1	?	?	-2%	i	3%	0%
Cc1sc2ncn(CC(=O)N3CCN(c4ccc(F)cc4)CC3)c(=O)c2c1S(=O)(=O)N1CCC(C)CC1	?	?	-21%	?	-12%	-18%
O=P(O)(O)OP(=O)(O)OP(=O)(O)O	-18%	-14%	·	·	·	·
CCOC(=O)c1ccc(S(=O)(=O)N2CCC(C(=O)OCC)CC2)cc1	-3%	-19%	1%	i	-3%	-4%
C[C@H](NC(=O)c1nc[nH]c1C(=O)N[C@@H](C)c1ccccc1)C(=O)OC(C)(C)C	?	3%	-16%	i	-16%	11%
O=C(C[n+]1ccccc1Cl)c1ccc(I)cc1	-11%	?	-7%	·	-5%	·
C=CCn1c(SCc2ccc(F)cc2)nc2c1c(=O)[nH]c(=O)n2C	?	?	?	i	-1%	-3%
COc1ccc(S(=O)(=O)n2c(CCN3CCOCC3)nc3ccccc32)cc1	-28%	21µM*	-24%	i	-17%	-25%
CCOc1ccc(-c2c(=O)n(OCc3ccccc3Br)c3ccccc3[n+]2[O-])c(OCC)c1	?	23µM*	-25%	i	-10%	·
CN(C)c1ccc(/C=C/c2ccc3cc(N)ccc3n2)cc1	7.1µM*	3.2µM*	7%	·	-48%	·
CC1=NN(C(=O)c2ccccc2)C(O)(c2ccc(Br)cc2)C1 (stereo not given)	5.8µM*	?	?	i	-21%	-38%
O=C(NN1C(=O)c2ccccc2NC1c1ccc([N+](=O)[O-])o1)c1ccc([N+](=O)[O-])cc1 (stereo not given)	18µM*	8.2µM*	?	?	-40%	-26%
COC(=O)c1cccc(NC(=S)NCCC2=CCCCC2)c1	12µM*	10µM*	0%	i	-23%	-16%
SMILES	DT40 TDP1 CPT	DT40 TDP1 no CPT	TGFb inhibitor	ATXN viability	HepG2 viability	ATXN2 expr inh
COc1cccc(Oc2ncnc(N)c2[N+](=O)[O-])c1	3%	-11%	?	i	-8%	·
Cc1cc(C)n(CCN(C)C(=O)C2CCC(=O)N(CCN3CCOCC3)C2)n1 (stereo not given)	1%	-6%	29%	i	4%	8%
O=C(O)c1cccc(S(=O)(=O)NCC2COc3ccccc3O2)c1 (stereo not given)	-15%	-8%	25%	i	-22%	-4%
O=C(c1ccc(CNS(=O)(=O)c2ccc(F)cc2)cc1)N1CCCCCC1	?	15µM*	-13%	?	-3%	·
CCn1cc(/C=C(\NC(=O)c2ccc(OC)c(OC)c2)C(=O)N2CCN(C)CC2)c2ccccc21	?	8%	-3%	i	3%	-8%
CCN(CC)c1ccc(S(=O)(=O)N2CCOCC2)cc1NC(=O)CN1C(=O)NC2(CCCC2)C1=O	-29%	2%	6%	i	1%	-4%
O=C(NC1CCCC1)N[C@@H]1C=C[C@@H](CC(=O)N2CCOCC2)O[C@@H]1CO	?	5%	·	·	·	·
Cn1nnnc1SCCCNCc1cc(Br)ccc1OCc1ccccc1F	16µM*	16µM*	?	·	-70%	?
C[C@H]1CN([C@@H](C)CO)S(=O)(=O)c2ccc(Br)cc2O[C@H]1CN(C)C(=O)Nc1ccccc1F	-7%	-6%	0%	i	-29%	-5%
COc1ccccc1N(CC(=O)NCc1ccccc1C)S(=O)(=O)c1ccc(C)cc1	?	?	11%	i	2%	-15%
Cc1nc(NC(=O)c2cccc(Cl)c2)sc1C(=O)N1CCCCC1	18µM*	18µM*	-5%	i	-6%	·
CC(C)(C)OC(=O)NCCCCCNC(=O)c1[nH]cnc1C(=O)Nc1cc(Br)ccc1F	12µM*	5.8µM*	-18%	·	-37%	?
Cc1cc2nc(-c3ccc(Br)cc3)cc(C(F)(F)F)n2n1	6%	-22%	2%	i	1%	8%
CC(C)(C)c1ccc(OCC(=O)Nc2ccc(C(=O)OC3CCCCC3)cc2)cc1	?	-25%	-2%	?	-1%	0%
Fc1cccc(Cl)c1Cn1nnc2c(NCc3ccncc3)ncnc21	23µM*	?	-6%	i	-23%	-25%

From PubChem
